# Reference: article PMC7862700, “An all-to-all approach to the identification of sequence-specific readers for epigenetic DNA modifications on cytosine”
# Columns and labels:
# Test in all cases: DAPPL (digital affinity profiling via proximity ligation, sequencing); 10 mM Tris-HCl pH 7.5, 50 mM NaCl, 1 mM DTT, 4% glycerol, room temperature, 30 min; GST-TFs on glutathione beads, 16-mer random dsDNA library, 0.1% formaldehyde crosslink after washing; high values mean tight binding
# [1] = target: T1, FLI1 (Homo sapiens, UniProt Q01543 1-452); settings: protein: recombinant; tags: N-terminal GST; dsDNA, one strand shown
# T1 sequence: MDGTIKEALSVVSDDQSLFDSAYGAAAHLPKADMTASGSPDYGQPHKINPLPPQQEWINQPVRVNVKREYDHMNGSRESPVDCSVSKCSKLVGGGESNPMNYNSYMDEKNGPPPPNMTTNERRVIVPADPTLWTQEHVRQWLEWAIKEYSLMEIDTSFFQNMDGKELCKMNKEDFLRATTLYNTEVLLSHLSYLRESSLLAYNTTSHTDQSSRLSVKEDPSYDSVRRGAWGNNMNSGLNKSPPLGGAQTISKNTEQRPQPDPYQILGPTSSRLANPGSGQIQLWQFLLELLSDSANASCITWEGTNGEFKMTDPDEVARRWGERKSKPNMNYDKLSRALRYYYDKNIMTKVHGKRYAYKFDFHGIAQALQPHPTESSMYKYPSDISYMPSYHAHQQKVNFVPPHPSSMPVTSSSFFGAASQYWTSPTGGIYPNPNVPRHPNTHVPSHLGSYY
# In short: (§1)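 A tag-only sample was pooled with DNA-barcoded human transcription factors that had been expressed in yeast as GST fusions and captured on glutathione beads. The pools were incubated for 30 min at room temperature with 200 nmole of a random double-stranded 16-mer DNA library in Tris/NaCl/DTT/glycerol buffer, then washed, crosslinked with 0.1% formaldehyde, proximity-ligated (BsaI/T4 ligase, 1 h, 37 °C), PCR-amplified and sequenced on an Illumina NextSeq500. Binding signal is each hexamer's read frequency for a factor divided by its frequency for the tag-only sample.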
# [2] = target: T2, ELK1 (Homo sapiens, UniProt P19419 1-428); settings: protein: recombinant; tags: N-terminal GST; dsDNA, one strand shown
# T2 sequence: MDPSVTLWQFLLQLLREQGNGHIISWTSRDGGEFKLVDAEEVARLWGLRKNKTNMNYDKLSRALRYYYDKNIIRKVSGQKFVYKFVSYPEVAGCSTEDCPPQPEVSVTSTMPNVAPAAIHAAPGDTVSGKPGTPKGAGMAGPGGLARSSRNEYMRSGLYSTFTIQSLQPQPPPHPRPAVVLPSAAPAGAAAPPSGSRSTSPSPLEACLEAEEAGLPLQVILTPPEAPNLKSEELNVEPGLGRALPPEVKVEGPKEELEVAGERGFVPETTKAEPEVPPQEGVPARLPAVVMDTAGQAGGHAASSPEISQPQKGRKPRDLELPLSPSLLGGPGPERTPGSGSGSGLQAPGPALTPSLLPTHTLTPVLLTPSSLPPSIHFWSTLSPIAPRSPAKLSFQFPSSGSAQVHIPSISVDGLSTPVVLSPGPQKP
# In short: as §1
# [3] = target: T3, GABPA (Homo sapiens, UniProt Q06546 1-454); settings: protein: recombinant; tags: N-terminal GST; dsDNA, one strand shown
# T3 sequence: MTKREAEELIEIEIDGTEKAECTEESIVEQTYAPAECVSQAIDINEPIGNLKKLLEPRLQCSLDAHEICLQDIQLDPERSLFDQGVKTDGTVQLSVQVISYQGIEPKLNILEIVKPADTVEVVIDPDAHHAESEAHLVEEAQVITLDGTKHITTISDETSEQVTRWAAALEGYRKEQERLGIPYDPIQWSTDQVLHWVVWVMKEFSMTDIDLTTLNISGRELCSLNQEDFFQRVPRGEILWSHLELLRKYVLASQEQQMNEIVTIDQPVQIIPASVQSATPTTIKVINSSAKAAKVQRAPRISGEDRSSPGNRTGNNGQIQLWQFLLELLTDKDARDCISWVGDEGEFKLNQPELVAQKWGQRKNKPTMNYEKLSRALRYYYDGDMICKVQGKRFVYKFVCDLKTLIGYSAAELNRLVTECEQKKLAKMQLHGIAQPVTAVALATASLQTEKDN
# In short: as §1
# [4] = target: T4, ERG (Homo sapiens, UniProt P11308 1-479); settings: protein: recombinant; tags: N-terminal GST; dsDNA, one strand shown
# T4 sequence: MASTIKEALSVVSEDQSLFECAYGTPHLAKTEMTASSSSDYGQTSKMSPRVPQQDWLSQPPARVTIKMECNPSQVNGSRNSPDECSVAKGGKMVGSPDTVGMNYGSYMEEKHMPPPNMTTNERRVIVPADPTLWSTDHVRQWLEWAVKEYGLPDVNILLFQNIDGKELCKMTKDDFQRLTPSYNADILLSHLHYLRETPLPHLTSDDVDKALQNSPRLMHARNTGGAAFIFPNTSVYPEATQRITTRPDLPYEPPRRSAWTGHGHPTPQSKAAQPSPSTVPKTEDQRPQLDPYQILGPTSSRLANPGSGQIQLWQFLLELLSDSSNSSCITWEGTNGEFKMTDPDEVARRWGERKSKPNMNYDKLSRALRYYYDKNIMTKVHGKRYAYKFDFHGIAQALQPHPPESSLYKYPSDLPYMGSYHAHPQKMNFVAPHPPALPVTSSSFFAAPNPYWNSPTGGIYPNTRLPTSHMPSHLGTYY
# In short: as §1
# [5] = target: ELF1 (Homo sapiens, UniProt P32519 1-619); settings: protein: recombinant; tags: N-terminal GST; dsDNA, one strand shown
# Sequence of ELF1 (P32519 whole entry): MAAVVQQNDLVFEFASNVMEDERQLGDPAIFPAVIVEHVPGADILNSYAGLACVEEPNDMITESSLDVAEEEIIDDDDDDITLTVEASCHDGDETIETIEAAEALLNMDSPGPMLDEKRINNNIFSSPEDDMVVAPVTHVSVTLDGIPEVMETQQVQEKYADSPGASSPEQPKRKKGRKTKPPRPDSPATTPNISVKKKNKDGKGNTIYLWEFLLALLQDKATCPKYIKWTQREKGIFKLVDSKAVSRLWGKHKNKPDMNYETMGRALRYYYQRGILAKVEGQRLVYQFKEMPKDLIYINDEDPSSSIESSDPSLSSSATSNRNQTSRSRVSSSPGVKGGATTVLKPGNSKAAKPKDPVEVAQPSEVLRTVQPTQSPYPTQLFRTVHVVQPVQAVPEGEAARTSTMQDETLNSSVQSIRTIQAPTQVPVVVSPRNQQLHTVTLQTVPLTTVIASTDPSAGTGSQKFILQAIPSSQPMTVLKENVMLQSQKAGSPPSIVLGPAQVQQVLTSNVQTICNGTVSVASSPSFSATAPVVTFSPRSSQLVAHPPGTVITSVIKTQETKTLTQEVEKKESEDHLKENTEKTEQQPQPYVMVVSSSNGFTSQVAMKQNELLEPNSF
# In short: as §1
# [6] = target: T5, EHF (Homo sapiens, UniProt Q9NZC4 1-300); settings: protein: recombinant; tags: N-terminal GST; dsDNA, one strand shown
# T5 sequence: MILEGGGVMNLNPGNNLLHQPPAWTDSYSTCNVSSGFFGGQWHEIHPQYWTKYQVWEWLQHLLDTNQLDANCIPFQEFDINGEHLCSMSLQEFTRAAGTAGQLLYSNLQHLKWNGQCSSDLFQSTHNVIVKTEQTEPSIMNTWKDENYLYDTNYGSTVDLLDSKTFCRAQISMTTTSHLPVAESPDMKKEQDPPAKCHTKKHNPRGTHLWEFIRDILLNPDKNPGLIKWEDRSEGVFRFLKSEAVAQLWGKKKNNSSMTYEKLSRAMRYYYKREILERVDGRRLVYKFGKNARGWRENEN
# In short: as §1
# [7] = target: SPI1 (Homo sapiens, UniProt P17947 1-270); settings: protein: recombinant; tags: N-terminal GST; dsDNA, one strand shown
# In short: as §1
# [8] = target: SPIB (Homo sapiens, UniProt Q01892 1-262); settings: protein: recombinant; tags: N-terminal GST; dsDNA, one strand shown
# Sequence of SPIB (Q01892 whole entry): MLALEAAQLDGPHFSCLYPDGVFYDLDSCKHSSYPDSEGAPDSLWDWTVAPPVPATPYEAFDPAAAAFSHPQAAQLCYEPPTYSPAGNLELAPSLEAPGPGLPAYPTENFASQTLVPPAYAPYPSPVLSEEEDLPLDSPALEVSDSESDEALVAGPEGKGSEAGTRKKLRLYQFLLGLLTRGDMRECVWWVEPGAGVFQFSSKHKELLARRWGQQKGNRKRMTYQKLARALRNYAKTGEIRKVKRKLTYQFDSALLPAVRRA
# In short: as §1
# [9] = target: T6, ELK3 (Homo sapiens, UniProt P41970 1-407); settings: protein: recombinant; tags: N-terminal GST; dsDNA, one strand shown
# T6 sequence: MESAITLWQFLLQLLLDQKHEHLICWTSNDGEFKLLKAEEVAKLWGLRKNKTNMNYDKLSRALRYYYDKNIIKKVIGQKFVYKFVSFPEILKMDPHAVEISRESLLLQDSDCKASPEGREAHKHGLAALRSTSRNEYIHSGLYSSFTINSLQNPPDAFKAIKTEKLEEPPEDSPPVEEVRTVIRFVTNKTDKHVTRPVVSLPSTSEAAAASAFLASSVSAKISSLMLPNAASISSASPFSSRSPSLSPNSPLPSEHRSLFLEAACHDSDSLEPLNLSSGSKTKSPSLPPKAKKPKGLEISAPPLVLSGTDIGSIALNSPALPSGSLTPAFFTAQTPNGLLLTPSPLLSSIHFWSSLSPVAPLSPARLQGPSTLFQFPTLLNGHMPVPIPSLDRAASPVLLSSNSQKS
# In short: as §1
# [10] = target: T7, FEV (Homo sapiens, UniProt Q99581 1-238); settings: protein: recombinant; tags: N-terminal GST; dsDNA, one strand shown
# T7 sequence: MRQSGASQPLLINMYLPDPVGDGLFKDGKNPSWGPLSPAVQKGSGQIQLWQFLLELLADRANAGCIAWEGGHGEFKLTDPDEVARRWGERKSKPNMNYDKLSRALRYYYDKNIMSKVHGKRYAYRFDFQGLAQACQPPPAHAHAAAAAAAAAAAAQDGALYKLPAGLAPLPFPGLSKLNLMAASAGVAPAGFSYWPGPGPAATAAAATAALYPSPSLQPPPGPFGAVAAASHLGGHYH
# In short: as §1
# [11] = target: ETV5 (Homo sapiens, UniProt P41161 1-510); settings: protein: recombinant; tags: N-terminal GST; dsDNA, one strand shown
# Sequence of ETV5 (P41161 whole entry): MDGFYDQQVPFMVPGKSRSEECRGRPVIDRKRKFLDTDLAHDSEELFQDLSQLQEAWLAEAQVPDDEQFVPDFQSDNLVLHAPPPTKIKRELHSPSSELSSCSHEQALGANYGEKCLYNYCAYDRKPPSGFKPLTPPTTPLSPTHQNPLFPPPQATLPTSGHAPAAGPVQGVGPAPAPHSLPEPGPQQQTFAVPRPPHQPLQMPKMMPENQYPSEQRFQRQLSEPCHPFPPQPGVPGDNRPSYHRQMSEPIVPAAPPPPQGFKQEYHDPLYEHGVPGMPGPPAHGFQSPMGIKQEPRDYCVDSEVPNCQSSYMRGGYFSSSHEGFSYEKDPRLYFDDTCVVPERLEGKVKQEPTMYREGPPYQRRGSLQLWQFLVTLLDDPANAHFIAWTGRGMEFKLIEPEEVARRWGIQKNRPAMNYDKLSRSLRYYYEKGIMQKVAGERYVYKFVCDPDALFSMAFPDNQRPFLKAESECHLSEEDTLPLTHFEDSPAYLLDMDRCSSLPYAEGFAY
# In short: as §1
# [12] = target: HSF1 (Homo sapiens, UniProt Q00613 1-529); settings: protein: recombinant; tags: N-terminal GST; chain copies: 3; dsDNA, one strand shown
# Sequence of HSF1 (Q00613 whole entry): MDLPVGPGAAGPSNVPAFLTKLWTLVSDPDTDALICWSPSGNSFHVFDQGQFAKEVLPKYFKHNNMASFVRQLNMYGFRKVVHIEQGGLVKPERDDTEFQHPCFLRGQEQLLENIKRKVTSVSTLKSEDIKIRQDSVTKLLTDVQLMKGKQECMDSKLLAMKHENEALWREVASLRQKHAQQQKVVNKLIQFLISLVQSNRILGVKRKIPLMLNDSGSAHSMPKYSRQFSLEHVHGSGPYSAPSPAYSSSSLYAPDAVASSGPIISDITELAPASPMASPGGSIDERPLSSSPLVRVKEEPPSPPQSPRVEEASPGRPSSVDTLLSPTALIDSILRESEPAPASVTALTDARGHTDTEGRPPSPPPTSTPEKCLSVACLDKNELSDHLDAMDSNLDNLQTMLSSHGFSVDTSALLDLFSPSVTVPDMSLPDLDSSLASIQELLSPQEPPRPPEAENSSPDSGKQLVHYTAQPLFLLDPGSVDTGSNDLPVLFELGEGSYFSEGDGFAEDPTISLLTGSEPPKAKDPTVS
# In short: as §1
# [13] = target: T8, SPIC (Homo sapiens, UniProt Q8N5J4 1-248); settings: protein: recombinant; tags: N-terminal GST; dsDNA, one strand shown
# T8 sequence: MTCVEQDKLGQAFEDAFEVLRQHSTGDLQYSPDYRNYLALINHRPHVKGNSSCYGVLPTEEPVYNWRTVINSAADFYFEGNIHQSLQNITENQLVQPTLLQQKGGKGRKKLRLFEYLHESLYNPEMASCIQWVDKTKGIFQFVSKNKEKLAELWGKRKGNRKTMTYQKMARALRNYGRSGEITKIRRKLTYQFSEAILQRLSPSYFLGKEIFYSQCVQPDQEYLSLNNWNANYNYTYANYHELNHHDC
# In short: as §1
# [14] = target: ELF4 (Homo sapiens, UniProt Q99607 1-663); settings: protein: recombinant; tags: N-terminal GST; dsDNA, one strand shown
# Sequence of ELF4 (Q99607 whole entry): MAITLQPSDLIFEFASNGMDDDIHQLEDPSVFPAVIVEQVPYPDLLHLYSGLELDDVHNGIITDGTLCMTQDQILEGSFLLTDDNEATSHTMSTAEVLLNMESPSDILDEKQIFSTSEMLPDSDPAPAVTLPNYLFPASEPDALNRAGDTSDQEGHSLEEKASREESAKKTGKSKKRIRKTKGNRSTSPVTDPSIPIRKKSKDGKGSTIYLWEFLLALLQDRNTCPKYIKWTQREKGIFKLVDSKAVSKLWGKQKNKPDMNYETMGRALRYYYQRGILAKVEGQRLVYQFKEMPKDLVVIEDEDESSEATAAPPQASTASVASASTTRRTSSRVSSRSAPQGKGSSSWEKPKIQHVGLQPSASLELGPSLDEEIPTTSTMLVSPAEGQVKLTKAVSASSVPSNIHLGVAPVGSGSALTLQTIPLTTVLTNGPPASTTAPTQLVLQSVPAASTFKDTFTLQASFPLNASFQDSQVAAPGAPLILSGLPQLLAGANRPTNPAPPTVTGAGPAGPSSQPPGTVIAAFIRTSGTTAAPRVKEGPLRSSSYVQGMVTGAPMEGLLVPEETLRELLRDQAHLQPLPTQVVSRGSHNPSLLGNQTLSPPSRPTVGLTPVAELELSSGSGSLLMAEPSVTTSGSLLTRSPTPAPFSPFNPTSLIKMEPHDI
# In short: as §1
# [15] = target: T9, ELK4 (Homo sapiens, UniProt P28324-2 1-405); settings: protein: recombinant; tags: N-terminal GST; dsDNA, one strand shown
# T9 sequence: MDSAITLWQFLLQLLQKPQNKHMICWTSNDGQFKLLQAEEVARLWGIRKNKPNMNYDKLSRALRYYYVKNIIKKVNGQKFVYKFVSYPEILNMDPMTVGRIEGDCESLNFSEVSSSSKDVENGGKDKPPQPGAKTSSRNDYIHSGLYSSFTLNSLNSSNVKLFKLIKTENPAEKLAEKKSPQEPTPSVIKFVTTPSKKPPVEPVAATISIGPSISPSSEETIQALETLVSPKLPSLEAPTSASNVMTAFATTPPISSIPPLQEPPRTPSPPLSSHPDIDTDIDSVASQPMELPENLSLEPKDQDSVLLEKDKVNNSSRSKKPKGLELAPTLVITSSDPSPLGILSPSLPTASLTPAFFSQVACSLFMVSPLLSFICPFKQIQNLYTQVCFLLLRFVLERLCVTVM
# In short: as §1
# [16] = target: T10, ETV2 (Homo sapiens, UniProt O00321 1-342); settings: protein: recombinant; tags: N-terminal GST; dsDNA, one strand shown
# T10 sequence: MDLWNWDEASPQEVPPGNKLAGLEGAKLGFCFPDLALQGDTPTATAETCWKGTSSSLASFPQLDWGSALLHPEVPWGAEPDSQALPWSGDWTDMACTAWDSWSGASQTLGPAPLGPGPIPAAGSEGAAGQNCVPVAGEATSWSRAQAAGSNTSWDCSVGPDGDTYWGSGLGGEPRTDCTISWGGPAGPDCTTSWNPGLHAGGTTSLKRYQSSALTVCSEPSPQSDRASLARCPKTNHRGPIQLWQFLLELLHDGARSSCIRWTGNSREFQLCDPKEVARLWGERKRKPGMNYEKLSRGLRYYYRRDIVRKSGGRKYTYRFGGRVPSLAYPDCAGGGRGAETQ
# In short: as §1
# [17] = target: T11, ELF3 (Homo sapiens, UniProt P78545 1-371); settings: protein: recombinant; tags: N-terminal GST; dsDNA, one strand shown
# T11 sequence: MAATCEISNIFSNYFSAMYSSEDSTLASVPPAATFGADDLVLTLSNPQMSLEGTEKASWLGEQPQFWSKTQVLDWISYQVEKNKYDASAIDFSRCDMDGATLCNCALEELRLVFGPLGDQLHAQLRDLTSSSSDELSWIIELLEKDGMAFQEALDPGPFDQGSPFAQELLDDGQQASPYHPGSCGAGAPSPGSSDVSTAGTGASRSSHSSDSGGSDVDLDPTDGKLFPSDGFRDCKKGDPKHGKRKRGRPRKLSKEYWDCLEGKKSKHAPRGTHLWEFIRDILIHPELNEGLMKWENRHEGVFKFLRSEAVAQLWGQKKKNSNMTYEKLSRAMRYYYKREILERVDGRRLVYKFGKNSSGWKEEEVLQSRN
# In short: as §1
# [18] = target: CRX (Homo sapiens, UniProt O43186 1-299); settings: protein: recombinant; tags: N-terminal GST; dsDNA, one strand shown
# Sequence of CRX (O43186 whole entry): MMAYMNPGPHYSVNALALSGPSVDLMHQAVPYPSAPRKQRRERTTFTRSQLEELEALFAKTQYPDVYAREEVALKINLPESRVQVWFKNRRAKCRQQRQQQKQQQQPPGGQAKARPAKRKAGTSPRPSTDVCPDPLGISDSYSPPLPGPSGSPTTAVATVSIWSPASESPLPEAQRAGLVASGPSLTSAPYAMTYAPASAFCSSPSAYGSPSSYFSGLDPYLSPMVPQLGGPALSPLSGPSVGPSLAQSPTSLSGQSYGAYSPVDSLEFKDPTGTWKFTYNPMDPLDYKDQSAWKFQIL
# In short: as §1
# [19] = target: ETV1 (Homo sapiens, UniProt P50549 1-477); settings: protein: recombinant; tags: N-terminal GST; dsDNA, one strand shown
# Sequence of ETV1 (P50549 whole entry): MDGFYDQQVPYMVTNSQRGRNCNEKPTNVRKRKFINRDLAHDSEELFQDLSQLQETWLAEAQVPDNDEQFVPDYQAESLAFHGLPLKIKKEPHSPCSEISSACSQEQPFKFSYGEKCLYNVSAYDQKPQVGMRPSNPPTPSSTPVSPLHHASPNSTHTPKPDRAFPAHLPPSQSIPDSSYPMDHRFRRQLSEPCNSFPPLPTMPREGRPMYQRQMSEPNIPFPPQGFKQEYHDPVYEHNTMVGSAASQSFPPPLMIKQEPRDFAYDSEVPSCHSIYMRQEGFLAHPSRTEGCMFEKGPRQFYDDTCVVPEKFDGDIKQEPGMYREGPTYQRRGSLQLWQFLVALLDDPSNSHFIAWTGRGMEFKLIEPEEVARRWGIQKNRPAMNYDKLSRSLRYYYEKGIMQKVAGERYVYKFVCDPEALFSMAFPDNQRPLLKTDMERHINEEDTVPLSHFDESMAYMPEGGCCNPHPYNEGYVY
# In short: as §1
sequence,measurement,setting,value
TACTGC,binding signal,[1],"1.22 fold enrichment (6-mer frequency, TF over GST control)"
same,binding signal,[2],"1.22 fold enrichment (6-mer frequency, TF over GST control)"
same,binding signal,[3],"1.17 fold enrichment (6-mer frequency, TF over GST control)"
same,binding signal,[4],"1.25 fold enrichment (6-mer frequency, TF over GST control)"
same,binding signal,[5],"1.24 fold enrichment (6-mer frequency, TF over GST control)"
same,binding signal,[6],"1.3 fold enrichment (6-mer frequency, TF over GST control)"
same,binding signal,[7],"1.24 fold enrichment (6-mer frequency, TF over GST control)"
same,binding signal,[8],"1.13 fold enrichment (6-mer frequency, TF over GST control)"
same,binding signal,[9],"1.1 fold enrichment (6-mer frequency, TF over GST control)"
same,binding signal,[10],"1.24 fold enrichment (6-mer frequency, TF over GST control)"
same,binding signal,[11],"1.32 fold enrichment (6-mer frequency, TF over GST control)"
same,binding signal,[12],"1.1 fold enrichment (6-mer frequency, TF over GST control)"
same,binding signal,[13],"1.29 fold enrichment (6-mer frequency, TF over GST control)"
same,binding signal,[14],"1.22 fold enrichment (6-mer frequency, TF over GST control)"
same,binding signal,[15],"1.17 fold enrichment (6-mer frequency, TF over GST control)"
same,binding signal,[16],"1.09 fold enrichment (6-mer frequency, TF over GST control)"
same,binding signal,[17],"1.34 fold enrichment (6-mer frequency, TF over GST control)"
same,binding signal,[18],"1.17 fold enrichment (6-mer frequency, TF over GST control)"
same,binding signal,[19],"1.08 fold enrichment (6-mer frequency, TF over GST control)"
